Results taken from PubChem BioAssay (NCI).
This is part of a sample that, as a whole, favours compounds with a hit. Of some 83,000 tested, about 20% had one in any assay.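 Testing used 96-well plates and a 48-hour single-concentration exposure. Example: -40 means 40% of the starting cells died.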 Unmarked numbers belong to inactive results. Activity calls are given as the source filed them. The calls were made as follows: active = growth percent below 10; inactive = the rest.

Experiments:
Experiment in all cases: NCI-60 one-dose screen, 48 h (100 = growth as untreated, 0 = no growth, -100 = all killed)
HT29 colon = settings: 10 µM unless noted
SNB-75 CNS = settings: 10 µM unless noted
SNB-19 CNS = settings: 10 µM unless noted
PC-3 prostate = settings: 10 µM unless noted
UACC-62 melanoma = settings: 10 µM unless noted
LOX IMVI melanoma = settings: 10 µM unless noted
SK-MEL-28 melanoma = settings: 10 µM
SK-MEL-2 melanoma = settings: 10 µM unless noted
U251 CNS = settings: 10 µM unless noted
SK-MEL-5 melanoma = settings: 10 µM unless noted

Row | SMILES | growth (HT29 colon) | growth (SNB-75 CNS) [%] | growth (SNB-19 CNS) | growth (PC-3 prostate) | growth (UACC-62 melanoma) | growth (LOX IMVI melanoma) | growth (SK-MEL-28 melanoma) | growth (SK-MEL-2 melanoma) | growth (U251 CNS) | growth (SK-MEL-5 melanoma)
1 | CN=c1ccc2nc3ccc(N)cc3sc-2c1 | 84.6% | 33.6 | 30.9% | 5.54% (active) | 15.8% | 2.59% (active) | 51.7% | -0.853% (active) | – | –
2 | CC(=O)c1ccc2oc(=O)n(Cc3ccc(C#N)cc3)c(=O)c2c1 | 112% | – | 104% | 97.5% | 97.9% | 97.8% | 104% | 101% | 105% | 105%
3 | O=C(Nc1ccc(C23CC4CC(CC(c5ccccc5)(C4)C2)C3)cc1)c1cccs1 | 53.8% | – | 91.9% | 60% | 63.8% | 76.5% | 79.5% | 75.6% | 69.8% | 56.1%
4 | COC(=O)c1cc2c(n1Cc1ccccc1)-c1oncc1CCC2 | 30.9% | – | 81.8% | 77.4% | 49.7% | 67.8% | 62.5% | 47.7% | 68.6% | 58.6%
5 | Cc1cccc2c(=O)c3c(sc12)c(N1CCNCC1)nc1ccccc13 | 6.4% (active) | – | 82.6% | 69.9% | 89.9% | 10.3% | 80.1% | 98.2% | 59.9% | 80.2%
6 | O=c1c2cc(F)ccc2sc2c(NCCN3CCCC3)nc3ccccc3c12 | 13.9% | – | 69.2% | 61% | 38.2% | 28.4% | 71.6% | 91% | 35.7% | 79.7%
7 | COc1cc(/C(C#N)=C/c2nc3c(N4CCOCC4)nc(Cl)nc3n2C)cc(OC)c1OC | 9.95% (active) | – | 17.7% | 10.6% | 2.78% (active) | 8.21% (active) | 46% | 57.3% | 8.74% (active) | -38.3% (active)
8 | N#C/C(=C\c1c(-c2ccccc2)[nH]c2ccccc12)C(=O)c1ccccc1 | 16.4% | – | 44.5% | 44.5% | 36.3% | 54.2% | 55.4% | 47.8% | 43.3% | 21.6%
9 | COC(=O)[C@H]1CCCN1C(=O)[C@H]1CCCN1C(=O)[C@H](Cc1c[nH]c2ccccc12)NC(=S)Nc1cc(C(F)(F)F)cc(C(F)(F)F)c1 | 7.55% (active) | 52.8 | 51.3% | 39.9% | 57% | 34.5% | 54.8% | 94.9% | – | –
10 | CN1CCN(Cc2ccc(C(=O)Nc3cncc(C#Cc4cnc(N)c5ccccc45)c3)cc2C(F)(F)F)CC1 | -53.2% (active) | – | -47.5% (active) | -18.8% (active) | 42.7% | -92.4% (active) | -85.5% (active) | -53.9% (active) | -70.5% (active) | -94.6% (active)
11 | COC(=O)[C@@H]1CCCN1C(=O)[C@H]1CCCN1C(=O)[C@@H](Cc1c[nH]c2ccccc12)NC(=S)Nc1cc(C(F)(F)F)cc(C(F)(F)F)c1 | 33% | 46.6 | 37.6% | 32.4% | 48.5% | 38.8% | 55.7% | 55.3% | – | –
12 | Clc1ccc(-c2nnc(COc3ccc(C4=NNC(c5ccco5)C4)cc3)o2)cc1 (stereo not drawn) | 101% | 84.9 | 92.5% | 80.8% | 76.3% | 84.8% | 101% | 106% | – | –
13 | CC1=C(C(=O)OCC2CCN(C(=O)OC(C)(C)C)CC2)[C@H](c2cccc(C#N)c2)C2=C(CC(C)(C)CC2=O)N1 | 30.9% | – | 51.7% | 59.4% | 43.5% | 15.2% | 68.4% | 75.3% | 47.6% | 20.5%
14 | COC(=O)C1(C)COP(=O)(Nc2ccc(OC)cc2)OC1 (stereo not drawn) | 101% | – | 103% | 99.8% | 108% | 96.3% | 108% | 96.4% | 104% | 105%
15 | CSc1nc2c(c(=O)[nH]1)N=C1c3ccccc3C(=O)C1C(c1ccc(F)cc1)N2 (stereo not drawn) | 18% | – | 61.6% | 69.3% | 43.1% | 62% | 83.5% | 72.1% | 58.8% | 39.8%
16 | OCCNc1nc(Nc2ccc(C3=NN(c4cc(Cl)cc(Cl)c4)C(c4ccc(C(F)(F)F)cc4)C3)cc2)nc(N2CCOCC2)n1 (stereo not drawn) | 55.9% | – | 87.6% | 62.9% | 69.7% | 44.8% | 81.4% | 116% | 63.4% | 76%
17 | C[n+]1c2ccccc2nc2ccc(NCCO)cc21 | 8.37% (active) | – | 78.3% | 50.7% | 84.1% | 90.6% | 110% | 102% | 80.5% | 98%
18 | COC(=O)c1ccc(NC(=O)CSc2nc3ccccc3c(=O)n2-c2ccccc2)cc1 | 108% | – | 99.3% | 103% | 96.3% | 98.4% | 113% | 105% | 102% | 94%
19 | COC(=O)c1c2c(c(C)[n+]([O-])c1C)C(=O)C=C(NCc1ccc(F)c(F)c1)C2=O | 1.02% (active) | – | -67.2% (active) | 3.37% (active) | -83.9% (active) | -72.7% (active) | -19.3% (active) | -50.1% (active) | -31.9% (active) | -100% (active)
20 | COc1cc(CNC(=O)c2ccsc2Nc2ccnc(C(F)(F)F)c2)ccc1O | 97.8% | – | 96% | 88.1% | 102% | 91.7% | 118% | 103% | 95.4% | 98.2%
21 | COC(=O)/C(CCC=C(C)C)=C1\[C@@H](OC(C)=O)C[C@@]2(C)[C@H]1C[C@@H](O)[C@H]1[C@@]3(C)CC[C@H](NCc4ccccc4)[C@@H](C)[C@@H]3CC[C@@]12C | 14.8% | – | 81.9% | 31.3% | 69.3% | 47.3% | 74.6% | 94.4% | 49.2% | 59.4%
22 | O=C(CSc1ncccc1C(=O)O)Nc1ccc(Oc2ccccc2)cc1 | 115% | 88.3 | 106% | 99.8% | 116% | 92.1% | 105% | 106% | – | –
23 | COc1ccc(-c2nc(N3CCN(C(=O)C4CCCCC4)CC3)c3c4c(sc3n2)CCCC4)cc1 | -49.9% (active) | – | 69.8% | -28.7% (active) | 44.1% | 5.28% (active) | -24.2% (active) | 24.7% | -78.6% (active) | 36.5%
24 | CCOC(=O)C(CC(=O)O)=C(C(=O)OCC)C(=O)OCC | 134% | 91.8 | 109% | 112% | 113% | 106% | 101% | 128% | – | –
25 | O=CCCCC(O)C=O (stereo not drawn) | 111% | 97.7 | 106% | 103% | 109% | 97.9% | 111% | 105% | – | –
26 | COc1ccc(N)c(-c2cc3c(c4c2[nH]c2ccc(OC)cc24)CCCC3)c1 | 76.1% | – | 88.5% | 52.9% | 69.5% | 83.1% | 97.7% | 95.4% | 74.3% | 94.7%
27 | COc1ccc(/C=C/C(=O)c2ccc3cc(OC)c(OC)cc3c2)cc1OC | 6.78% (active) | – | 71.9% | 42% | 57.6% | 6.59% (active) | 96.3% | 83.6% | 22.8% | 36.7%
28 | N#C/C(=C\c1c(-c2ccccc2)[nH]c2ccccc12)S(=O)(=O)c1ccccc1 | 18.3% | – | 40.3% | 5.37% (active) | 34.3% | 42.7% | 52.4% | 46.6% | 33.4% | 11.6%
29 | COc1cccc2cc(N(C)c3nc(C)nc4ccsc34)ccc12 | -10.3% (active) | – | 24.1% | 12.7% | 43.4% | 16.3% | 58.9% | 13.1% | 11.7% | -63% (active)
30 | COc1ccc(Cn2c(Br)c3c(c2Br)-c2nc(N)sc2CC3)cc1 | 16.8% | – | 66.9% | 56.6% | 27.5% | 35.7% | 46.1% | 22% | 36.5% | 15.1%
